About 7,900 targets were measured; listed, in parts, are those with a hit and a random draw of the rest. About 0.6% of all pairs of compound and target were hits. Unmarked numbers belong to inactive results.
Columns and labels:
Experiment in all cases: log2 fold change, soluble protein after heating vs DMSO (PISA); higher = thermal stabilisation; K562 cells, 10 uM, 30 min; active = over 0.2 and 3.5 SD of the protein, either way, in both replicates (recomputed)
erlotinib = compound: C#Cc1cccc(Nc2ncnc3cc(OCCOC)c(OCCOC)cc23)c1 [erlotinib]
Method in brief: (§1)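 Thermal stability values are relative to control samples and come from duplicates. They are expressed as log2 fold changes. For measurement, K562 cells (2×10^6 cells/mL) received 10 μM compound for 30 min, and aliquots were heated for 3 min over 48°C-58°C, pooled, and extracted at 4°C in PBS with 0.5% NP-40. Soluble protein, the supernatant after 21,000xg for 90 min, was quantified by TMTpro 16plex LC-MS/MS with equalised channel sums.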

[1] = compound: C/C(=N\NC(=O)C1=CC(=CC=C1)S(=O)(=O)N2CCOCC2)/C3=C(C=CC(=C3)Cl)O
Method in brief: as §1

[2] = compound: C1=CC(=C(C=C1Cl)C2=NC3=NC=CN=C3C(=N2)NC4=CC=NC=C4)F
Method in brief: as §1

[3] = compound: C1=CC(=CC=C1C2=NC3=C(N2)C=C(C=C3)C(=O)N)OC4=CC=C(C=C4)Cl
Method in brief: as §1

[4] = compound: C1=CC2=C(C=CC(=C2)/C=C\3/C(=O)NC(=NCC4=CC=CS4)S3)N=C1
Method in brief: as §1

[5] = compound: C1=CC2=NC=CN=C2C=C1/C=C/3\C(=O)NC(=O)S3
Method in brief: as §1

[6] = compound: C1=CC=C(C=C1)C2=NC(=C(N2)C3=CC=NC=C3)C4=CC(=C(C=C4)Cl)O
Method in brief: as §1

[7] = compound: C1=CC=C2C(=C1)C3=NNC4=CC=CC(=C43)C2=O
Method in brief: as §1

[8] = compound: C1CCN(C1)C(=O)NC2=CC=CC(=C2)NC3=NC=C(C(=N3)NCCC4=CN=CN4)Br
Method in brief: as §1

[9] = compound: C1CN(CCC1(CC2=CC=C(C=C2)Cl)N)C3=NC=NC4=C3C=CN4
Method in brief: as §1

IRAK-1-4 Inhibitor I = compound: C1COCCN1CCN2C3=CC=CC=C3N=C2NC(=O)C4=CC(=CC=C4)[N+](=O)[O-] [IRAK-1-4 Inhibitor I]
Method in brief: as §1

ibrutinib = compound: C=CC(=O)N1CCC[C@@H](n2nc(-c3ccc(Oc4ccccc4)cc3)c3c(N)ncnc32)C1 [ibrutinib]
Method in brief: as §1

[10] = compound: CC(=O)c1cnc2ccc(-c3cc(Cl)c(O)c(Cl)c3)nc2c1N[C@H]1CC[C@H](CN(C)C)CC1
Method in brief: as §1

ralimetinib = compound: CC(C)(C)Cn1c(N)nc2ccc(-c3[nH]c(C(C)(C)C)nc3-c3ccc(F)cc3)nc21 [ralimetinib]
Method in brief: as §1

[11] = compound: CC(C)(O)CC(=O)NCCn1ccc2ncnc(Nc3ccc(Oc4cccc(C(F)(F)F)c4)c(Cl)c3)c21
Method in brief: as §1

[12] = compound: CC(C)C1=C2N=C(C=C(N2N=C1)NCC3=CC=CC=C3)NCCCCCCN
Method in brief: as §1

[13] = compound: CC(C)C[C@@H](C=O)NC(=O)[C@H](CC(C)C)NC(=O)[C@H](CC(C)C)NC(=O)OCc1ccccc1
Method in brief: as §1

pinometostat = compound: CC(C)N(C[C@H]1O[C@@H](n2cnc3c(N)ncnc32)[C@H](O)[C@@H]1O)[C@H]1C[C@@H](CCc2nc3cc(C(C)(C)C)ccc3[nH]2)C1 [pinometostat]
Method in brief: as §1

[14] = compound: CC1=C(C(CC(=O)N1)C2=CC=C(C=C2)C(F)(F)F)C(=O)NC3=C(C=C4C(=C3)C=NN4)F
Method in brief: as §1

[15] = compound: CC1=C(C2=C(C=C1)C(=O)C3=CC=CC=C3N2CCCN)C
Method in brief: as §1

Chain of UniProt Q9UI26 (Q9UI26 whole entry, looked up): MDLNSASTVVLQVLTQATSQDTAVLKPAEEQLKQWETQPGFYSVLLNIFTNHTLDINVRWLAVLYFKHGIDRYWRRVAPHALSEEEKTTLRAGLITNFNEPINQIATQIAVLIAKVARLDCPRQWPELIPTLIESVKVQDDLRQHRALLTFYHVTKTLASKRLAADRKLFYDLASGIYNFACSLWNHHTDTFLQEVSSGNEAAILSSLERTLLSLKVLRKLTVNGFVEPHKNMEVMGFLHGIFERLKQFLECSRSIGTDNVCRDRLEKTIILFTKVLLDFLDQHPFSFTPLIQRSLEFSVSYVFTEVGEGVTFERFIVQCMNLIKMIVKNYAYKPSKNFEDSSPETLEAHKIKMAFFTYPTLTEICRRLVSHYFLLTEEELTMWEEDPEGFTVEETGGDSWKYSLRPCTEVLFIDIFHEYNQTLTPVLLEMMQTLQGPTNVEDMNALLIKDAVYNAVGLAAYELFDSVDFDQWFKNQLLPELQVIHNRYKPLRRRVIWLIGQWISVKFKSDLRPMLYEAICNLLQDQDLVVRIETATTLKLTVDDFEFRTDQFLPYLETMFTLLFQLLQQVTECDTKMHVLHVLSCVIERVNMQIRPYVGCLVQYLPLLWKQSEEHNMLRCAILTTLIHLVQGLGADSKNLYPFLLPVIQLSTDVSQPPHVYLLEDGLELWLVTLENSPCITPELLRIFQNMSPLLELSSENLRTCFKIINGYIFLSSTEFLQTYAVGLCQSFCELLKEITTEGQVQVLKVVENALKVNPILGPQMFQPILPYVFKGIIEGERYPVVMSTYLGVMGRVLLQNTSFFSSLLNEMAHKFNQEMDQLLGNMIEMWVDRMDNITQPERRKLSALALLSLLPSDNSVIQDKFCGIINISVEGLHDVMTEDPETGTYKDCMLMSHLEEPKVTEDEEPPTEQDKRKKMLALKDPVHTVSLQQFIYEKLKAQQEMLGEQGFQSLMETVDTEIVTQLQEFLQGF
Chain of UniProt O95232 (O95232 whole entry, looked up): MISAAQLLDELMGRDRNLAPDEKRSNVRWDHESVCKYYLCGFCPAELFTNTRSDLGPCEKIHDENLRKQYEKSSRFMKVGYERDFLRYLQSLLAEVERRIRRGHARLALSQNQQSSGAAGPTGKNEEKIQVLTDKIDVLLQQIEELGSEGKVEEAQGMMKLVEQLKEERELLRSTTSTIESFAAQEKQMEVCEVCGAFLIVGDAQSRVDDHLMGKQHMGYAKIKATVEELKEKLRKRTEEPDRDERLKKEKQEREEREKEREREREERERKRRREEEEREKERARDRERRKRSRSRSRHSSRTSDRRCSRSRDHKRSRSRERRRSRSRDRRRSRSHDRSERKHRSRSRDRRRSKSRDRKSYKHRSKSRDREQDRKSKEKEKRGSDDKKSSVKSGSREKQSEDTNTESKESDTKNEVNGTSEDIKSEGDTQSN
Chain of UniProt O95819 (O95819 whole entry, looked up): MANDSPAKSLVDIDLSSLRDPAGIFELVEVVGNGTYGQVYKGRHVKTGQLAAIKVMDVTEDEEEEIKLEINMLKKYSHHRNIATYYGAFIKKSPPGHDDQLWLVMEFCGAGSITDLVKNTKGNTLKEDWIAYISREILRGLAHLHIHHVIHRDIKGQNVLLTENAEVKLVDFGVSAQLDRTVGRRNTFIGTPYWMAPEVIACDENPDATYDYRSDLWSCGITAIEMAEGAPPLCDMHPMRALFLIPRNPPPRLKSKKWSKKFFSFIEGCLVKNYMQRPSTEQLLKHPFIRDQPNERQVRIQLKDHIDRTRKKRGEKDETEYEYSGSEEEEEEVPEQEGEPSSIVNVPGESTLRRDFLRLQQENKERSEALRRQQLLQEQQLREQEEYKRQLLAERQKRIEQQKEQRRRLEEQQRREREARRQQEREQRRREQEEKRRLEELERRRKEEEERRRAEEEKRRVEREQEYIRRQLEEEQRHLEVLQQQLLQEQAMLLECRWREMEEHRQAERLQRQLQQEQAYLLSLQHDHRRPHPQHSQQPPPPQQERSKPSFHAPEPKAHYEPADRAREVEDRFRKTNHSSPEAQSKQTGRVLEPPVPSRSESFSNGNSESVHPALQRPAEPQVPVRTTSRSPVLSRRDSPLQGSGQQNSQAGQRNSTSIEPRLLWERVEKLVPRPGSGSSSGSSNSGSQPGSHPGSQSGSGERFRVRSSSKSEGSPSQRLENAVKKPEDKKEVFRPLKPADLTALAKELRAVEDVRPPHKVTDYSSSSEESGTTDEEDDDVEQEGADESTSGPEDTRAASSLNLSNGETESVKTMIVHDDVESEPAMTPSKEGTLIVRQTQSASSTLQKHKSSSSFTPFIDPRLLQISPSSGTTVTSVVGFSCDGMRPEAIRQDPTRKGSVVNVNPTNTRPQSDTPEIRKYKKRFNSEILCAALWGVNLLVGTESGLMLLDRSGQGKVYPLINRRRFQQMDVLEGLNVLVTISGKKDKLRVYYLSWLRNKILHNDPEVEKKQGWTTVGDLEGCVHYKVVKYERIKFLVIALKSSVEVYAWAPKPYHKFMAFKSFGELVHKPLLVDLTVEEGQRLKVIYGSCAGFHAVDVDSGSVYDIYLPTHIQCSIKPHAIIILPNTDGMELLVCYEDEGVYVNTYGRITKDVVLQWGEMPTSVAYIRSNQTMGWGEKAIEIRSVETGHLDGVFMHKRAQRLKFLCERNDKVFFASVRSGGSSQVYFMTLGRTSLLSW
Chain of UniProt Q6N075 (Q6N075 whole entry, looked up): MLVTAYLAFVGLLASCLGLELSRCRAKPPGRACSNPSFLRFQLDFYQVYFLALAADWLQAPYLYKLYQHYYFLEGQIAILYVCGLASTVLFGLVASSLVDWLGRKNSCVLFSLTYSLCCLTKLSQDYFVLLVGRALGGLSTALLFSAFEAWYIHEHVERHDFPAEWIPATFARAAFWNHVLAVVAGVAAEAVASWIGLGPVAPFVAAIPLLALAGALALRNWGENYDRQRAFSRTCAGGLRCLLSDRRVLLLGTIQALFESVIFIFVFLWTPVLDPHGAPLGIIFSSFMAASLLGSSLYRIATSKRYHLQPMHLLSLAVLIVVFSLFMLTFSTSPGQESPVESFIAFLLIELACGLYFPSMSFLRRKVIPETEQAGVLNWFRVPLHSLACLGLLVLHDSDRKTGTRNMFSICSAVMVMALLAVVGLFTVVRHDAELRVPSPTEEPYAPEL
Chain of UniProt Q9Y287 (Q9Y287 whole entry, looked up): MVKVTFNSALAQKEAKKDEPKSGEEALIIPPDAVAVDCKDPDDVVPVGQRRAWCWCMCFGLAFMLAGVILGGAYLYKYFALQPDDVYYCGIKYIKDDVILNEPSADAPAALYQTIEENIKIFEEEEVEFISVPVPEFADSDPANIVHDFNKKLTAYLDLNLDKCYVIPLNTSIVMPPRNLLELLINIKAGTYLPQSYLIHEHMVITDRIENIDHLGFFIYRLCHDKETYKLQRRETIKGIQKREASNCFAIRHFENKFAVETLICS
Chain of UniProt Q12906 (Q12906 whole entry, looked up): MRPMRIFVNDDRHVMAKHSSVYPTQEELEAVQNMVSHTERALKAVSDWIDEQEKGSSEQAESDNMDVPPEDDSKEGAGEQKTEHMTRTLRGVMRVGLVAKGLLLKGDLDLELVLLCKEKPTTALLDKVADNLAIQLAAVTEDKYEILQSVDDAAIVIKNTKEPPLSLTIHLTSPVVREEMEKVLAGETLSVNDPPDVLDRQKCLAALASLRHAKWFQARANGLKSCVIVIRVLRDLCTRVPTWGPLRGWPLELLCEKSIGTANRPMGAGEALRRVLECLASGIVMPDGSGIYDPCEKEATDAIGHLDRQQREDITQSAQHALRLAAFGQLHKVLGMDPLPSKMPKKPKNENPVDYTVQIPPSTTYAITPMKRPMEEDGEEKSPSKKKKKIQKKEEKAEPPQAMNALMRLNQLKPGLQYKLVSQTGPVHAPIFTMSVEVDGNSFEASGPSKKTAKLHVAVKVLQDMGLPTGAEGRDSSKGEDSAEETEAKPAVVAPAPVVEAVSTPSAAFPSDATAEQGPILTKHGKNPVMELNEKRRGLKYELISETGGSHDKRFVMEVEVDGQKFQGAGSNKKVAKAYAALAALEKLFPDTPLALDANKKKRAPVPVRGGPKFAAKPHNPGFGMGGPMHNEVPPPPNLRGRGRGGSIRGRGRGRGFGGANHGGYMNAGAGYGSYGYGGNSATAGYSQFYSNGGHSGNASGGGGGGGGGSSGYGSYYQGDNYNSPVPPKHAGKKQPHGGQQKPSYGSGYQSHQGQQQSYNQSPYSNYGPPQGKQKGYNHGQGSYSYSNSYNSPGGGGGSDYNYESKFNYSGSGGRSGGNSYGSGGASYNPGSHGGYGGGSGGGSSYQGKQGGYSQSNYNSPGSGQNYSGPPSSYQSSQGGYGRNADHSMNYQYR
Chain of UniProt Q9NQG6 (Q9NQG6 whole entry, looked up): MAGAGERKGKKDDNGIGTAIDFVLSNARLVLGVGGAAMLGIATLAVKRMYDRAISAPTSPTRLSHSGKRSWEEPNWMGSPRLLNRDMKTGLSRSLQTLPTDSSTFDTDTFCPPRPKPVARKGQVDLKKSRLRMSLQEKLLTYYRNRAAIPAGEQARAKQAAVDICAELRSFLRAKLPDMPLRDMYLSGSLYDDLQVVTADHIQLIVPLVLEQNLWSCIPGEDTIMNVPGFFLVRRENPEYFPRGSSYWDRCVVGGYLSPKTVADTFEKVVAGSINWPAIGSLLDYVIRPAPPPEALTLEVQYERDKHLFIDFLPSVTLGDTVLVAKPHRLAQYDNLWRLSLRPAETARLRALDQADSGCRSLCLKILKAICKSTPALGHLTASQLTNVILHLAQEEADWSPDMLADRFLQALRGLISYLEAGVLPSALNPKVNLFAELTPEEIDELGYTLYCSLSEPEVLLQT
Chain of UniProt P33947 (P33947 whole entry, looked up): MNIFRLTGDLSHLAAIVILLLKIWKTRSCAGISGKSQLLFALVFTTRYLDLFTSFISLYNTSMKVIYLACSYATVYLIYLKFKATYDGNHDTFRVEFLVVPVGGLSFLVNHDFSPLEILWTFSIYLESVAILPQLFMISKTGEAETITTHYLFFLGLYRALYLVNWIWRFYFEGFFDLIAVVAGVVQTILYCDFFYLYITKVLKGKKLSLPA

Target	log2 fold change (erlotinib)	log2 fold change [1]	log2 fold change [2]	log2 fold change [3]	log2 fold change [4]	log2 fold change [5]	log2 fold change [6]	log2 fold change [7]	log2 fold change [8]	log2 fold change [9]	log2 fold change (IRAK-1-4 Inhibitor I)	log2 fold change (ibrutinib)	log2 fold change [10]	log2 fold change (ralimetinib)	log2 fold change [11]	log2 fold change [12]	log2 fold change [13]	log2 fold change (pinometostat)	log2 fold change [14]	log2 fold change [15]
LRBA, A0A494BZW2	0.111	0.022	0.283	0.124	-0.055	0.061	-0.105	-0.013	0.097	0.189	0.02	0.018	-0.009	0.01	0	-0.436	0.041	0.076	0.006	-0.237
LONP2 (UniProt Q86WA8)	0.07	-0.111	0.263	0.131	-0.021	0.065	0.168	0.067	-0.037	-0.002	-0.016	-0.023	-0.033	0.103	-0.135	0.004	-0.609 (active)	-0.008	-0.271	-0.009
KHDC4 (UniProt Q7Z7F0)	-0.005	0.14	0.009	-0.058	0.089	0.084	0.074	-0.041	-0.042	0.025	0.034	0.025	0.003	0.012	-0.201	-0.009	0.015	-0.001	0.008	0.021
MAP2K2 (UniProt P36507)	0.021	-0.005	0.05	-0.001	0.054	-0.005	-0.058	-0.029	-0.003	0.016	0.045	0.012	-0.496 (active)	0.105	-0.065	-0.02	0.056	0.003	0.011	-0.001
MFSD5 isoform 2 (UniProt Q6N075)	0.147	0.057	0.041	0.115	-0.061	0.038	-0.144	0.109	0.014	0.034	-0.068	-0.016	-0.007	0.019	-0.017	-0.053	0.003	0.049	0.039	-0.061
MAST4 (UniProt O15021)	-0.016	0.101	0.082	0.054	0.032	0.048	-0.086	-0.02	-0.007	-0.094	-0.025	-0.138	-0.089	-0.479 (active)	-0.091	-0.085	0.002	-0.057	-0.027	0.268
MAP4K4 isoform 3 (UniProt O95819)	-0.057	0.058	-0.047	0.021	0	0.034	-0.069	-0.316 (active)	-0.031	-0.012	0	0.043	-1.13 (active)	-0.039	-0.023	-0.027	0.024	0.046	0.107	0.073
KDELR2 (UniProt P33947)	-0.06	-0.052	0.048	-0.02	0.042	0.024	0.201	0.048	-0.102	0.019	-0.007	0.03	-0.14	0.127	-0.035	-0.047	-0.568 (active)	-0.008	0.024	0.103
LUC7L3 (UniProt O95232)	0.011	0.033	-0.018	0.042	-0.093	-0.02	-0.043	-0.104	-0.002	-0.037	-0.123	-0.037	-0.409 (active)	-0.024	0.024	-0.04	0.007	-0.023	-0.013	0.109
MIEF1 (UniProt Q9NQG6)	0.009	0.03	0.104	0.021	0.072	0.001	0.025	-0.027	-0.028	-0.021	0.056	-0.003	-0.016	-0.07	-0.183	-0.247	-0.034	-0.038	-0.085	0.112
LMBRD2 (UniProt Q68DH5)	0.015	-0.007	0.097	0.011	0.022	0.038	0.016	-0.118	-0.073	0.1	0.14	-0.034	0.034	-0.016	-0.021	-0.244 (active)	-0.093	0.037	-0.007	0.012
IPO11 isoform 2 (UniProt Q9UI26)	-0.063	0.066	0.074	0.013	0.016	0.038	0.011	-0.023	0.001	-0.009	0.011	-0.014	0.039	-0.016	-0.095	0.018	-0.039	-0.035	0.002	-0.018
ILF3 isoform 7 (UniProt Q12906)	-0.068	-0.084	-0.266	-0.004	-0.049	0.099	-0.061	-0.01	0.054	-0.186	-0.098	0.014	0.172	0.067	0.086	0.338	0.001	0.134	0.006	0.218
IRF2BPL (UniProt Q9H1B7)	-0.021	0.023	0.068	0.04	-0.03	0.064	0.089	0.025	-0.041	-0.022	0.031	0.038	0.008	0.013	-0.18	0.076	0.063	-0.206	0.044	0.093
LPIN1 isoform 7 (UniProt Q14693)	0.027	0.068	0.059	-0.043	-0.001	-0.102	-0.031	0.015	-0.033	0.025	0.035	0.029	-0.379 (active)	0.016	-0.033	-0.054	0.046	0.082	0.092	0.006
ITM2B (UniProt Q9Y287)	0.099	-0.012	-0.122	0.041	0	0.042	0.068	-0.12	-0.066	0.027	-0.008	0.071	-0.043	-0.005	-0.042	-0.119	0.197	0.03	0.117	-0.198
